Screening results (PubChem)
A selection: hits, their analogues and other compounds. The true share with any hit is near 9.3%.
NPC1 prom act = activators of NPC1 promoter | Potency, µM (series often up to 9.22 µM), inactives show at the top dose activation, usual class: activators | actives 2.4% (n = 320,000) | AID 485313 | Huh7 NPC1 promoter luciferase reporter, 24 h; also: % of control where 0% means no effect; nearly all actives have a fitted effect of over 60% in size
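Huh7 reporter cells (NPC1 promoter driving luciferase) are dosed with compound for 24 h at 37 °C, 5% CO2; luciferase detection reagent is then added and luminescence measured after 10 min at ambient temperature.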
FLuc counter = counter-screen for miR-21 project: firefly luciferase inhibitors or activators; purified FLuc, Km substrates, luminescence inhibition; actives 6.9% (n = 360,000); Potency, µM (titrated, usually from 57.5 µM), inactives show at the highest dose activity change, negative = inhibition, most hits filed as inhibitors; P08659;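 also: plate controls were vehicle for no effect and reference inhibitor for full effect; nearly all actives have a fitted effect of over 55% in size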
Target sequence (P08659 whole entry, looked up): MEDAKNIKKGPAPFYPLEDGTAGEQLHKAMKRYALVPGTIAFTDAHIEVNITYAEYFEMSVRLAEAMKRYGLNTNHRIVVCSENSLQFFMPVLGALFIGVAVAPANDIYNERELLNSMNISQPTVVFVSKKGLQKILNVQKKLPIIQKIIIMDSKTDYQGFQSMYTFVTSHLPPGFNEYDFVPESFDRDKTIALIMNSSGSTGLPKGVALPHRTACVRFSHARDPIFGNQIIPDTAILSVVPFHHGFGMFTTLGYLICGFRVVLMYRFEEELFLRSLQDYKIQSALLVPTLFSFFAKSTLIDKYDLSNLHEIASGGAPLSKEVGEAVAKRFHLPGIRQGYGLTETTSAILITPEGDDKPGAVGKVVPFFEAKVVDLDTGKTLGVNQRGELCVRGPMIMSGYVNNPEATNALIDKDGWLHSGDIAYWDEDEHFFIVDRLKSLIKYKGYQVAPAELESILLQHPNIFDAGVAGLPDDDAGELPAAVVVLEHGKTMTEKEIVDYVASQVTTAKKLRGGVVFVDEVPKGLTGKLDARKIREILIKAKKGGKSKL
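Biochemical qHTS of compounds, final roughly 60 µM downward over six points, against 10 nM purified firefly luciferase using Km concentrations of substrates (10 uM D-luciferin, 10 uM ATP) in Tris acetate pH 7.5 buffer; luminescence output.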
Rab9 promoter act = Rab9 promoter activation. AID 485297. Potency, µM (series often up to 9.22 µM), inactives show at the top dose activation, negative = inhibition, hits mostly activators. Huh7 Rab9 promoter-luciferase reporter, luminescence, 24 h. actives 2.8% (n = 320,000); also: % of control where 0% means no effect; nearly all actives have a fitted effect of over 60% in size
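Luminescence from Amplite-detected luciferase (10 minutes, ambient) reports Rab9 promoter activation. Before that, stable Rab9-luciferase Huh7 cells (1500/well, reduced-serum OP-MEM I plus 10% FBS) were exposed to compound for 24 hours at 37C.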
ELG1 genotoxic = inducers of genotoxicity in HEK293T ELG1-luciferase cells; HEK293T ELG1-luciferase reporter, luminescence, 16 h; actives 1.3% (n = 330,000); Potency, µM (series often up to 46 µM), for the others: at the top dose activity change, positive = activation, hits mostly activators; also: % of control where 0% means no effect; nearly all actives have a fitted effect of over 60% in size
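Quantitative HTS format in 1536-well plates. HEK293T ELG1-luciferase reporter cells receive test compound and are incubated 16 hr at 37 °C, 5% CO2; ONE-Glo added, 30 min room temperature, then luminescence read.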
SMN2 splice up = enhancers of SMN2 splice variant expression | HEK293 SMN2-luciferase splicing reporter, luminescence, 30-36 h | Potency, µM (highest dose often 46.1 µM), without a hit: top-dose activity change, positive = activation, most hits filed as activators | actives 2.8% (n = 210,000); also: % of control where 0% means no effect; nearly all actives have a fitted effect of over 55% in size
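qHTS luciferase splicing reporter: luminescence rises when SMN2 exon 7 is included in transfected HEK293 cells. Compound exposure lasted 30-36 h at 37C, with 4.5 mM final sodium butyrate as control, followed by a ONE-Glo read.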
ELG1 repair inh = blocks ELG1-dependent DNA repair in HEK293T cells; actives 2.3% (n = 330,000); Potency, µM (series often up to 46.1 µM), for the others: at the highest dose activity change, negative = inhibition, most hits filed as inhibitors; HEK293T ELG1-luciferase reporter, luminescence, 16 h; DNA damage induced by 5-fluorouridine; also: % is scaled to controls: 0 for no effect and ±100 for the full control effect; nearly all actives have a fitted effect of over 55% in size
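Quantitative HTS, concentration-response format. 2,000 cells/well co-treated with 5-fluorouridine and compound, 16 hr in 5% CO2 at 37 °C; ONE-Glo luminescence read after 30 min.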
* marks the source's active call; other numbers are inactive results; ? = inconclusive; . = not tested or not shown; [ ] = remark or other dose. Calls follow the shape of the dose curve; as a rule, active = well fitted curve in the direction sought with a large enough effect; inconclusive = small, poorly fitted or top-dose-only effect, or another doubt; inactive = no such curve, though single readings can be large; an effect the other way counts as inactive or inconclusive. Potency is read from the fitted curve at half-maximal effect.

SMILES	NPC1 prom act	FLuc counter	Rab9 promoter act	ELG1 genotoxic	SMN2 splice up	ELG1 repair inh
COc1ccc(CC(=O)Nc2cc(C)on2)cc1	-5%	-6%	1%	0%	12%	8%
COc1cccc(-c2nc(-c3ccc(Br)o3)no2)c1	0.89µM*	0.67µM*	0.56µM*	?	.	?
CCc1ccc(OCC(=O)NNC(=S)NC(=O)C2CC2)c(Br)c1	-1%	9.5µM*	-2%	?	.	-3%
O=C(/C=C/c1ccc2c(c1)OCO2)c1cccnc1	2%	15µM*	-1%	1%	.	11%
Cc1ccc(S(=O)(=O)N(C)C)cc1NC(=O)c1cncc(Br)c1	-10%	-1%	-25%	1%	-14%[1.84 µM]	15µM*
Cc1cc(NC(=O)c2c(F)cccc2F)n(-c2nc3ccccc3[nH]2)n1	-1%	-6%	-1%	-4%	-4%	?
CN(C)C(=O)c1cc(C(=O)c2ccccc2F)c[nH]1	20%	?	16%	4%	.	?
CC1(C)Cc2ccccc2-c2nnc(SCC(=O)N3CCN(c4ccccc4)CC3)n21	1%	6%	2%	-19%	.	15µM*
CN1C(=O)/C(=C\c2ccco2)N=C1c1ccc(Cl)cc1Cl	-2%	17µM*	-2%	4%	.	4%
CCc1ccc(NC(=O)C(C)OC(=O)Cc2cc(OC)c(OC)c(OC)c2)cc1 (stereo not given)	.	.	.	0%	.	?
Brc1ccccc1/C=N/Nc1ccc2ccccc2n1	3.5µM*	2.1µM*	4.5µM*	?	7.9µM*	?
O=C(Nc1ccc2c3c(cccc13)CC2)c1ccc(Br)o1	19%	19µM*	29%	?	2%	?
Cc1cc2ncn(/N=C/c3cccnc3)c2cc1C	-3%	?	-9%	5%	-14%	-17%
CCc1nc2c(cnn2-c2ccc(F)cc2)c(=O)n1-c1ccc(N2CCC(C)CC2)cc1	-11%	6%	-13%	-14%	-76%	16µM*
Cc1ccc2nc(NC(=O)CSCC(=O)OCC(=O)c3ccc(Br)cc3)sc2c1	-18%	?	-27%	-3%	-33%	11%
CCc1ccccc1-n1nnc(-c2ccccc2)n1	5%	2%	8%	-2%	.	-6%
N#C/C(=C\c1cccnc1)c1nc2c(s1)CCCC2	3.5µM*	12µM*	4µM*	16µM*	13µM*	?
Cc1ccc(-c2nn(-c3ccccc3)cc2/C=C/C(=O)O)o1	-2%	24µM*	-1%	2%	2%	?
Cc1ccc(NC(=O)n2ncc3c(C)cccc32)cc1F	?	1.5µM*	0.79µM*	?	.	?
N#C/C(=C\c1cc([N+](=O)[O-])c(N2CCCCC2)cc1N1CCCCC1)c1nn(-c2ccccc2)c(N)c1C#N	-5%	-2%	-1%	0%	27%	-2%
CCC(C)c1ccc(NC(=O)c2cccnc2)cc1 (stereo not given)	2.8µM*	12µM*	2.5µM*	?	13µM*	?
NC(=O)C1CCCN(C(=O)c2ccc(Cl)c(S(=O)(=O)N3CCc4ccccc43)c2)C1 (stereo not given)	3%	2%	-11%	-5%	.	-6%
Cc1ccc2c(c1)sc(C)[n+]2CCCS(=O)(=O)[O-]	5%	-2%	0%	1%	-29%	15%
Cc1ccc2c(cnn2C(=O)CCC(=O)N2CCCCC2)c1	-1%	12µM*	1%	-14%	.	21%
COc1cc(C(C)=O)ccc1OCC(=O)NCC1(N2CCCCC2)CCCCC1	-5%	4%	-3%	1%	-20%	4%
SMILES	NPC1 prom act	FLuc counter	Rab9 promoter act	ELG1 genotoxic	SMN2 splice up	ELG1 repair inh
Cc1cccc(N/C=C/C(=O)c2cccs2)c1C	29%	0.34µM*	?	1.8µM*	2µM*	?
CCOCCCNC(=O)C(c1ccc(OC)cc1)N(Cc1cccs1)C(=O)c1ccccn1 (stereo not given)	3%	-2%	1%	-4%	-12%	-2%
Cc1cc(NC(=O)c2ccc(Cl)cc2)c(C)cc1O	2%	24µM*	21%	14%	.	?
CC(=O)c1sc(NC(=O)CSC(C)C(=O)Nc2cc(C)on2)nc1-c1ccccc1 (stereo not given)	1%	2%	-5%	1%	.	8%
CCOC(=O)N1CCc2c(sc(NC(=O)C3=COCCO3)c2C(N)=O)C1	-3%	11µM*	9%	1%	.	-3%
Cc1ccc(-c2nc(C#N)c(NCCc3ccccn3)o2)cc1	3.5µM*	?	?	?	?	?
c1ccn2c(SCc3ccc4c(c3)OCCO4)nnc2c1	?	?	3.5µM*	21µM*	11µM*	?
CC1CN(C(=O)c2cccc(COc3ccccc3Cl)c2)CC(C)O1 (stereo not given)	3.5µM*	15µM*	?	?	11µM*	?
O=S(=O)(c1ccc(Oc2ccc(F)c(Cl)c2)nc1)N1CCOCC1	-2%	3%	0%	2%	.	1%
Cc1nn(C)cc1/C=N/NC(=S)Nc1ccccc1	?	5.4µM*	2µM*	17%	26%	?
Fc1ccccc1NC(=S)NCCc1cccc(Cl)c1	?	24µM*	?	16%	.	?
NC(=O)c1cc(Cc2ccccc2)sc1NC(=O)c1ccco1	3.5µM*	9.5µM*	4.5µM*	?	16µM*	?
C/C(=N\NC(=O)c1c(Br)c(C)nn1C)c1cccc(NC(=O)c2ccccc2C)c1	2%	12µM*	-5%	1%	-3%	?
